High-throughput results deposited in PubChem BioAssay by National Center for Advancing Translational Sciences (NCATS).
Shown are actives, neighbours in structure and some others; about 0.77% of the full set was active somewhere.
IL2 activator – activates IL-2 in a cell-based reporter assay | IL-2 activation reporter assay, cell-based qHTS; stimulated with anti-CD3/CD4/CD28 beads; in transgenic mouse T cells | activation, % (series mostly up to about 46 µM) | hit rate 0.065% among 360,000; in the data active = activation above about 50%; inconclusive = mostly about 30% to 49%; note: 0% is about no effect
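Unstimulated transgenic mouse T cells; 60-min compound exposure; bead-based TCR/CD4/CD28 stimulation; 18 h culture, 37 degrees C; dual fluorescence (EGFP, DsRed) plate cytometry.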
Vif-A3G inh – Vif-A3G binding inhibition | Potency, µM (top dose mostly 46.1 µM), for the others: at the top dose activity, negative = active, hits mostly inhibitors | HeLa A3G-eYFP + Vif (tagged APOBEC3G with the HIV-1 protein that degrades it), YFP fluorescence, overnight | hit rate 0.076% among 410,000; note: potency is the fitted concentration of half-maximal effect; % is set by controls: 0 for no effect and ±100 for the full control effect; nearly all actives have a fitted effect of over 60% in size
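Read-out is eYFP fluorescence (Ex 488/Em 500-530) from Vif-expressing HeLa A3G-eYFP cells; more signal means A3G escaped Vif-mediated degradation. Cells plated overnight, compound pinned in, incubated overnight at 37 deg C.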
PKM2 activator – PKM2 (human) enzyme activation; P14618; purified PKM2, Kinase-Glo ATP luminescence, activation; response scale: 0% is enzyme alone, no compound; Potency, µM (titrated, usually from 57.5 µM), for inactives: top-dose activation, usual class: activators; hit rate 0.34% among 260,000; note: potency is the fitted concentration of half-maximal effect; % is set by controls: 0 for no effect and ±100 for the full control effect; nearly all actives have a fitted effect of over 55% in size
Target sequence (P14618 whole entry, looked up): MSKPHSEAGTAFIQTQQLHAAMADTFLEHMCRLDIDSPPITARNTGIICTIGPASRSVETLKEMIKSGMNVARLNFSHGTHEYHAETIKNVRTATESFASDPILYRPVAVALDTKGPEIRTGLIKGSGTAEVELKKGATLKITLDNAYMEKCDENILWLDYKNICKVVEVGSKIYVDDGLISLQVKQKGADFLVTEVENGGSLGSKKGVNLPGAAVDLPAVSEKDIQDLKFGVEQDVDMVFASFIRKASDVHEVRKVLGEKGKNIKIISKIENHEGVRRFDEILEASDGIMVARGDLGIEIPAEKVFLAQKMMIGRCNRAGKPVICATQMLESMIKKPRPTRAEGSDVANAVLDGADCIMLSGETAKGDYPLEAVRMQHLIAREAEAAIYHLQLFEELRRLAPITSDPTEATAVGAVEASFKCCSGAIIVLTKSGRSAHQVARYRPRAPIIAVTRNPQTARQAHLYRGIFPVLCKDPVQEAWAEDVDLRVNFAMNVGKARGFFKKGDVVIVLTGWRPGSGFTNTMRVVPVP
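Purified hPK-M2 (>95% pure) converted ADP (0.1 mM final) to ATP with 0.5 mM PEP in 50 mM imidazole pH7.2, KCl, MgCl2, Tween 20, BSA; 1 h at room temperature. ATP detected by Kinase-Glo luminescence.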
Vif-APOBEC3F blk – inhibitors of Vif-A3F interaction | HeLa A3F-eYFP + Vif (tagged APOBEC3F with the HIV-1 protein that degrades it), YFP fluorescence increase | Potency, µM (highest dose often 46.1 µM), for inactives: top-dose activity, negative = active | hit rate 0.2% among 390,000; note: potency is the fitted concentration of half-maximal effect; % of control where 0% means no effect; nearly all actives have a fitted effect of over 65% in size
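Fluorescence increase (Ex 488/Em 500-530) after overnight compound treatment at 37 deg C flags inhibition of Vif-driven A3F-eYFP loss in stable HeLa A3F-eYFP/Vif cells seeded overnight beforehand.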
RGS12 GoLoco inh – blocks human Gai1 binding to RGS12 GoLoco peptide, red readout; Gai1:RGS12 GoLoco peptide FP, rhodamine, 10 min; Potency, µM (top dose mostly 61.6 µM), for the others: at the highest dose activity, negative = inhibition, hits mostly inhibitors; hit rate 0.44% among 230,000; AID 880; active = well fitted inhibition curve with a large enough effect, not every such curve was filed as active; inactive = no such curve, though single readings can be large or run the other way; note: potency is the fitted concentration of half-maximal effect; % is set by controls: 0 for no effect and ±100 for the full control effect; nearly all actives have a fitted effect of over 30% in size
GCN5L2 inh – blocks human GCN5L2 histone acetyltransferase; GCN5L2 HAT assay, ThioGlo1 CoA-SH fluorescence; Potency, µM (top dose mostly 58.9 µM), for the others: at the top dose activity change, negative = inhibition, actives largely listed as inhibitors; hit rate 0.21% among 390,000; note: potency is the fitted concentration of half-maximal effect; % is set by controls: 0 for no effect and ±100 for the full control effect
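GCN5L2 (20nM final) in 50mM HEPES, 0.1mM EDTA pH 7.5, 0.01% Tween-20 was preincubated 15 min at room temperature with compound, then given ThioGlo1 (50uM), H3(1-25) peptide (75uM) and acetyl-CoA (70uM); CoA-thiol fluorescence (Ex340/Em540) was read at 0 and 20 min.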
* marks the source's active call; other numbers are inactive results; u = inconclusive; x = no result shown; ! = a repeat was not active; [ ] = dose if it differs, or a comment. Unless noted, calls come from the whole dose curve; as a rule, active = well fitted curve in the direction sought with a large enough effect; inconclusive = small, poorly fitted or top-dose-only effect, or another doubt; inactive = no such curve, though single readings can be large; an effect the other way counts as inactive or inconclusive.

SMILES	IL2 activator	Vif-A3G inh	PKM2 activator	Vif-APOBEC3F blk	RGS12 GoLoco inh	GCN5L2 inh
CCOC(=O)c1c(NS(=O)(=O)c2cccc(OC)c2)sc2c1CCC2	-3	0%	16µM*	0%	17%	-23%
O=[N+]([O-])c1cc(Cl)ccc1-c1nc(-c2ccccc2)no1	0	-1%	1%	-3%	-10%	-6%
COCCN(CCOC)C(=O)c1cc2c(=O)n3ccccc3nc2s1	-2	0%	0%	-20%	-3%	18µM*
CCC(Cc1c(I)cc(I)c(O)c1I)C(=O)O (centres undefined)	x	x	x	x	x	22µM*
Cn1c(=O)c2ncn(CC(=O)N/N=C/C=C/c3ccccc3)c2n(C)c1=O	-5	-2%	29%	-8%	-2%	-3%
COC(=O)c1ccc(Nc2c([N+](=O)[O-])ccc3nonc23)cc1	8	u	x	25µM*	x	-18%
Cc1cccc2cc3c(nc12)SC(=NCC1CCCO1)N(Cc1ccco1)C3 (centres undefined)	-4	-20%	11µM*	0%	x	-22%
COc1cc(OC)c(-c2nc3ccccc3s2)cc1OC	0	-5%	-28%	1%	7%	2%
O=c1[nH]c(CS(=O)(=O)c2ccccc2)nc2ccccc12	1	-1%	8%	-11%	9%	0%
N#Cc1c(N)sc(=S)c2c1CCCCC2	3	4%	10%	u	25µM*	u
Cc1ccc(-c2nc3ncccn3c2Nc2ccccc2C)o1	-1	-26%	11µM*	2%	-23%	-10%
O=C1C(Cl)=C(N2CCOCC2)C(=O)N1c1cccc(Cl)c1	3	-1%	14µM*	2%	-8%	-3%
O=C1c2ccccc2C(=O)c2c(NCCCN(CCO)CCO)cccc21	-1	6%	-8%	-5%	111%	22%
COc1ccc(C2CC(c3ccccc3)=NN2C(=O)COC(=O)c2cc(S(=O)(=O)N3CCOCC3)ccc2Cl)cc1 (centres undefined)	0	1%	1%	-9%	13µM*	-2%
O=C(C(Sc1ccccc1)c1ccc(Br)cc1)N1CCOCC1 (centres undefined)	-3	-2%	22%	-2%	13%	-2%
COc1ccc(-n2nc3cc(C)c(NC(=S)NC(=O)c4ccccc4C)cc3n2)cc1	3	-1%	1%	-6%	6%	0%
C=C(Br)Cn1c(CC(C)C)nc2ccccc21	-2	3%	-3%	-9%	1%	2%
CCOc1cc(/C=N\Nc2ccc([N+](=O)[O-])cc2)ccc1OCC(=O)Nc1ccc(C)c(C)c1	0	u	-10%	x	9%	-14%
CC(=O)c1cccc([N+](=O)[O-])c1	0	0%	x	7%	9%	-2%
Cc1c(C(=O)OC/C(O)=C(\C#N)c2nc3ccccc3[nH]2)oc2ccccc12	-2	u	0%	22µM*	81%	-2%
Cc1nonc1C(=O)N/N=C/c1cc2c(cc1Br)OCO2	0	-2%	-9%	-7%	10%	0%
COc1ccc(/C=C2\CCC(C3CCCC3)C2=O)c(OC)c1 (centres undefined)	-4	7%	x	-8%	x	-11%
CCCNC(=O)Cn1c(=O)/c(=C/c2ccc(-c3ccc([N+](=O)[O-])cc3)o2)s/c1=C\C(=O)C(C)(C)C	78*	-15%	x	-299%	x	x
O=C1/C(=C\c2cc([N+](=O)[O-])ccc2O)SC(=S)N1Cc1ccc(Cl)cc1	0	u	x	13µM*	x	-13%
C/C(Cl)=C/Cn1c(N2CCCC2)nc2c1c(=O)[nH]c(=O)n2C	0	-3%	-1%[11.5 µM]	13%	x	-2%
SMILES	IL2 activator	Vif-A3G inh	PKM2 activator	Vif-APOBEC3F blk	RGS12 GoLoco inh	GCN5L2 inh
CSc1nc(SCCO)c2sc3nc(-c4ccco4)c4c(c3c2n1)CC(C)(C)OC4	-1	4%	15%	u	33%	13µM*
COc1ccc(-c2cc(C(F)(F)F)nc(NCc3ccco3)n2)cc1OC	1	0%	3%	-11%	12%	22µM*
CC[n+]1c(C=C2C=C(C)OC(C)=C2)sc2ccccc21	4	5.6µM*	-5%	u	64%	-6%
Nc1c(C(=O)N/N=C/c2ccccc2Cl)oc2nc(-c3ccccc3)cc(-c3ccco3)c12	10	u	-3%	7.1µM*	13%	-1%
CCN1C(=O)/C(=C/C=C2/SCCN2C)SC1=S	-1	u	6%	u	-68%	-12%
Cc1cc(-c2cccs2)c2c(N)c(C(=O)c3ccc4c(c3)OCO4)sc2n1	0	-8%	-1%	-22%	14%	-25%
CCOc1cc(CNCCc2ccc(S(N)(=O)=O)cc2)ccc1OCC(=O)NC1CCCCC1	0	-1%	-1%	-5%	8%	-2%
COc1ccc2nc(C)cc(SCC(=O)N/N=C/c3cccc4ccccc34)c2c1	-1	u	-3%	-8%	-8%	2%
O=C(CCCSc1ccccc1)Nc1nc(-c2ccco2)c(-c2ccco2)s1	-1	1%	18µM*	-4%	11%	-24%
CCCn1c(C2CCCN2c2nc(-c3cccc(Br)c3)cs2)nc2ccccc21 (centres undefined)	0	-3%	0%	10µM*	x	-7%
COc1ccccc1NC(=O)c1oc2ccccc2c1NC(=O)c1cccc(OC)c1OC	x	5.6µM*	x	-12%	x	-9%
Cc1ccc(C2=NS(=O)(=O)N(C)C(C(=O)NC3CCCCC3)=C2)cc1	-2	5%	1%	-7%	x	2%
Cc1ccc(Cl)cc1N1CCN(Cc2nc3c(c(=O)[nH]c(=O)n3C)n2Cc2ccccc2F)CC1	-2	-27%	6%	-17%	-2%	-4%
O=C(COC(=O)c1ccc(Br)cc1)NCc1ccc(F)cc1	0	2%	-1%	-5%	1%	1%
COc1ccc(-c2cc(-c3cccs3)nc3sc(C#N)c(N)c23)cc1	0	u	-12%	11µM*	44%	u
COc1cc(/C=C(\C#N)c2nc3ccc(C)cc3[nH]2)ccc1OC(C)C	x	-32%	x	25µM*	x	-3%
O=S(=O)(NC[C@@H]1CCC[C@H](CNS(=O)(=O)c2c(F)cccc2F)C1)c1ccc2c(c1)OCCO2	x	x	x	x	x	-6%
CC1=C(C(=O)O)N2C(=O)C(NC(=O)C(N)C3=CCC=CC3)C2SC1 (centres undefined)	x	x	x	x	5%	x
Nc1c(C(=O)N2CCOCC2)sc(=S)n1-c1ccccc1	1	0%	-1%	-5%	-7%	-24%
Oc1c(C=Nc2ccccc2)sc(=S)n1Cc1ccccc1	71*	-29%	-2%	u	182%	-1%
Cc1[nH]c(C)c(S(=O)(=O)NCCc2ccc(S(N)(=O)=O)cc2)c1C(=O)N1CCCC1	0	-2%	x	3%	x	-3%
CCCCNC(=O)Nc1ccnn1C1CCCCC1	2	6%	4µM*	11%	-8%	-4%
